Source: PubChem BioAssay (NCATS)
Results filed as inconclusive are left out. Active and inactive are the calls of the source. Unless noted, calls come from the whole dose curve; as a rule, active = well fitted curve in the direction sought with a large enough effect; inconclusive = small, poorly fitted or top-dose-only effect, or another doubt; inactive = no such curve, though single readings can be large; an effect the other way counts as inactive or inconclusive.

Assays:
[1] = S16 Schwann cell PMP22 intronic element firefly luciferase assay (AID 624032); note: nearly all actives have a fitted effect of over 30% in size; note: potency is the fitted concentration of half-maximal effect;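 for activity change, negative = inhibition: plate controls were DMSO for no effect and PTC124 positive control mean for full effect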
In short: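 Luciferase reporter of PMP22 intronic-element expression in stably transfected S16 rat Schwann cells, read by ONE-Glo luminescence after 24 h compound exposure at 37 C. Activity scaled between DMSO (0%) and positive-control PTC124; concentration-effect curves quality-classified.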

[2] = S16 Schwann cell PMP22 intronic element beta-lactamase assay (AID 624044; calls by dose curve; note: nearly all actives have a fitted effect of over 15% in size; note: potency is the fitted concentration of half-maximal effect)
In short: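 Beta-lactamase reporter under a PMP22 intronic regulatory element in stable S16 rat Schwann cells; 24 h compound exposure. 460 nm blue signal normalized between DMSO (0%) and potassium clavulanate, with 535 nm FRET tracking viability; curves classed by r2 and response.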

[3] = tested on: CP191; assay: qHTS profiling for inhibitors of Plasmodium falciparum proliferation (AID 504749); note: nearly all actives have a fitted effect of over 60% in size; note: potency is the fitted concentration of half-maximal effect; settings: P. falciparum in erythrocytes, SYBR Green DNA, 72 h; series mostly up to 28.7 µM
In short: (§1)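 SYBR Green fluorescence of parasite DNA, read after lysis and overnight dark incubation, measured growth over 72 h in erythrocyte culture at 0.3% parasitemia and 2.5% hematocrit. Data normalised to DMSO and 0.29 uM artemisinin, with plate-drift correction.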

[4] = tested on: CP192; assay: as above; settings: P. falciparum in erythrocytes, SYBR Green DNA, 72 h; series mostly up to 28.7 µM
In short: as §1

[5] = tested on: CP256; assay: as above; settings: P. falciparum in erythrocytes, SYBR Green DNA, 72 h; series mostly up to 28.7 µM
In short: as §1

[6] = tested on: CP305; assay: as above; settings: P. falciparum in erythrocytes, SYBR Green DNA, 72 h; series mostly up to 28.7 µM
In short: as §1

[7] = tested on: CP315; assay: as above; settings: P. falciparum in erythrocytes, SYBR Green DNA, 72 h; series mostly up to 28.7 µM
In short: as §1

[8] = tested on: CP329; assay: as above; settings: P. falciparum in erythrocytes, SYBR Green DNA, 72 h; series mostly up to 28.7 µM
In short: as §1

[9] = tested on: CP335; assay: as above; settings: P. falciparum in erythrocytes, SYBR Green DNA, 72 h; series mostly up to 28.7 µM
In short: as §1

[10] = tested on: JCK; assay: as above; settings: P. falciparum in erythrocytes, SYBR Green DNA, 72 h; series mostly up to 28.7 µM
In short: as §1

[11] = tested on: CP269; assay: as above; settings: P. falciparum in erythrocytes, SYBR Green DNA, 72 h; series mostly up to 28.7 µM
In short: as §1

[12] = tested on: ECU; assay: as above; settings: P. falciparum in erythrocytes, SYBR Green DNA, 72 h; series mostly up to 28.7 µM
In short: as §1

[13] = tested on: ICS; assay: as above; settings: P. falciparum in erythrocytes, SYBR Green DNA, 72 h; series mostly up to 28.7 µM
In short: as §1

[14] = tested on: N140; assay: as above; settings: P. falciparum in erythrocytes, SYBR Green DNA, 72 h; series mostly up to 28.7 µM
In short: as §1

[15] = tested on: P93_24; assay: as above; settings: P. falciparum in erythrocytes, SYBR Green DNA, 72 h; series mostly up to 28.7 µM
In short: as §1

[16] = tested on: P94_40; assay: as above; settings: P. falciparum in erythrocytes, SYBR Green DNA, 72 h; series mostly up to 28.7 µM
In short: as §1

[17] = tested on: TAB109; assay: as above; settings: P. falciparum in erythrocytes, SYBR Green DNA, 72 h; series mostly up to 28.7 µM
In short: as §1

[18] = tested on: HB3; assay: as above; settings: P. falciparum in erythrocytes, SYBR Green DNA, 72 h; series mostly up to 28.7 µM
In short: as §1

[19] = tested on: TAB113; assay: as above; settings: P. falciparum in erythrocytes, SYBR Green DNA, 72 h; series mostly up to 28.7 µM
In short: as §1

[20] = AP1 Signaling Pathway (AID 357; active = well fitted curve in either direction with a large enough effect, not every such curve was filed as active;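 note: ME-180 reporter cells stimulated with EGF at its EC50 level; % is set by controls: 0 for no effect and ±100 for the full control effect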); settings: ME-180 (cervical carcinoma) AP-1-bla reporter, EGF-induced, beta-lactamase ratio, 5 h; at 7.69 µM (top of the series) unless noted
In short: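 In this screen, ME-180 cells in Opti-MEM with 0.5% dialyzed FBS received EC50 EGF and compound titrations for 5 h. AP-1 reporter beta-lactamase was detected via CCF4 ratio, giving AC50 for positive and negative modulators.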

O=NCc1ccc([N+](=O)[O-])o1
active: Potency [1] 12.8 µM
inactive: Potency [2] | Potency [3] | Potency [4] | Potency [5] | Potency [6] | Potency [7] | Potency [8] | Potency [9] | Potency [10]

CN1CC[C@H](CN2c3ccccc3Sc3ccccc32)C1
inactive: Potency [2] | Potency [4] | Potency [7] | Potency [8]
active: Potency [1] 32.2 µM | Potency [3] 10 µM | Potency [5] 8.91 µM | Potency [11] 15.1 µM | Potency [6] 15.1 µM | Potency [12] 11.2 µM | Potency [13] 2 µM | Potency [14] 11.2 µM | Potency [15] 7.08 µM | Potency [16] 8.91 µM | Potency [17] 11.2 µM

CCN1/C(=C/C=C/C=C/c2sc3ccccc3[n+]2CC)Sc2ccccc21
active: Potency [3] 3.55 µM | Potency [4] 5.36 µM | Potency [5] 4.47 µM | Potency [11] 15.1 µM | Potency [6] 10.7 µM | Potency [7] 12 µM | Potency [8] 6.75 µM | Potency [9] 1.07 µM | Potency [12] 4.47 µM | Potency [18] 2.24 µM | Potency [13] 1 µM | Potency [10] 11.2 µM | Potency [14] 5.62 µM | Potency [15] 3.55 µM | Potency [16] 3.98 µM | Potency [17] 3.98 µM | Potency [19] 5.01 µM

O=C1c2ccccc2C(=O)C1c1ccc2ccccc2n1
inactive: activity change, negative = inhibition [20] 13% [at 17.2 µM]

S=C1NC=NC2N=CNC12 (stereo not given)
active: Potency [1] 2.87 µM | Potency [2] 17.8 µM
inactive: Potency [3] | Potency [5] | Potency [9] | Potency [12] | Potency [18] | Potency [13] | Potency [10] | Potency [14] | Potency [15] | Potency [16] | Potency [17] | Potency [19]

CN(C)CCCCCCN(C)C
inactive: Potency [2] | Potency [3] | Potency [4] | Potency [5] | Potency [11] | Potency [6] | Potency [7] | Potency [8] | Potency [9] | Potency [12] | Potency [18] | Potency [13] | Potency [10] | Potency [14] | Potency [15] | Potency [16] | Potency [17] | Potency [19]

COc1ccc2[nH]cc(CCNc3ncncc3-c3ccccc3C(F)(F)F)c2c1
inactive: activity change, negative = inhibition [20] 3.8%

COc1cccc(Cn2c(=O)cnc3cnc(N(C)C)nc32)c1
inactive: activity change, negative = inhibition [20] -10.4%

CNc1ncncc1-c1ccccc1CN(C)C
inactive: activity change, negative = inhibition [20] 7.24%

C1OCOCO1
inactive: Potency [1] | Potency [2] | Potency [3] | Potency [4] | Potency [5] | Potency [11] | Potency [6] | Potency [7] | Potency [8] | Potency [9] | Potency [12] | Potency [18] | Potency [13] | Potency [10] | Potency [14] | Potency [15] | Potency [16] | Potency [17] | Potency [19]

c1ccc(Nc2nc(-c3ccoc3)nc3ccccc23)cc1
inactive: activity change, negative = inhibition [20] 0.696%

Cc1ccccc1-c1ccc2ncnc(NCCN3CCOCC3)c2c1
inactive: activity change, negative = inhibition [20] 13.8%

O=c1cnc2cnc(N3CCOCC3)nc2n1Cc1cccs1
inactive: activity change, negative = inhibition [20] -3.18%

C/C=C\c1ccc(OC)cc1
inactive: Potency [1] | Potency [3] | Potency [4] | Potency [5] | Potency [11] | Potency [6] | Potency [7] | Potency [8] | Potency [9] | Potency [12] | Potency [18] | Potency [13] | Potency [10] | Potency [14] | Potency [15] | Potency [16] | Potency [17] | Potency [19]

CC(C)(CO)C(O)C(=O)NCCCC(=O)O (stereo not given)
active: Potency [11] 16.9 µM
inactive: Potency [1] | Potency [2] | Potency [18] | Potency [19]

NC1=NC(S)C2N=CN=C2N1 (stereo not given)
active: Potency [1] 1.44 µM | Potency [2] 3.98 µM
inactive: Potency [4] | Potency [11] | Potency [6] | Potency [7] | Potency [8] | Potency [9] | Potency [12] | Potency [18] | Potency [13] | Potency [10] | Potency [14] | Potency [15] | Potency [16] | Potency [17] | Potency [19]
